Source: the supplement of paper PMC13380429

Assays:
[1] = test system: Vero E6 infected with SARS-CoV-2; test: morphology score (similarity to uninfected cells); higher = more like uninfected cells; conditions: 24 h
[2] = test system: Vero E6 infected with SARS-CoV-2; test: SARS-CoV-2 infection rate relative to infected DMSO; higher = more infection, active = 60 or less; conditions: 24 h

Compound | morphology score [1] | SARS-CoV-2 infection rate [2]
CC(=O)Oc1ccc(C(c2ccc(OC(C)=O)cc2)c2ccccn2)cc1 [bisacodyl] (10 µM) | 0.261 | 85.5% (inactive)
CCCC(=O)O[C@]1(C(=O)COC(C)=O)CC[C@H]2[C@@H]3C[C@H](F)C4=CC(=O)C=C[C@]4(C)[C@@]3(F)[C@@H](O)C[C@@]21C [difluprednate] (10 µM) | 0.215 | 100% (inactive)
CO[C@@H]1[C@@H](OC(N)=O)[C@@H](O)[C@H](Oc2ccc3c(O)c(NC(=O)c4ccc(O)c(CC=C(C)C)c4)c(=O)oc3c2C)OC1(C)C [novobiocin] (10 µM) | 0.165 | 95% (inactive)
CC[C@@H](CO)NCCN[C@@H](CC)CO [ethambutol] (10 µM) | -0.117 | 109% (inactive)
O=S(=O)(O)CCSSCCS(=O)(=O)O [dimesna] (10 µM) | 0.144 | 104% (inactive)
C[C@@H](N)c1ccc(C(=O)Nc2ccnc3[nH]ccc23)cc1 (10 µM) | -0.104 | 112% (inactive)
CCCCCCCN(CC)CCC[C@@H](O)c1ccc(NS(C)(=O)=O)cc1 (racemic) [ibutilide] (10 µM) | 0.189 | 107% (inactive)
CCCCc1ccc(C(N)=O)nc1 [bupicomide] (10 µM) | -0.191 | 102% (inactive)
NC(=O)c1ccc([N+](=O)[O-])cc1Cl [aklomide] (10 µM) | -0.229 | 114% (inactive)
COc1cc(C=O)ccc1O [vanillin] (10 µM) | 0.0882 | 104% (inactive)
C/C(=N\c1ccccc1N)c1c(C)cc(=O)n(O)c1O (10 µM) | -0.169 | 107% (inactive)
Nc1ccc(O)c(C(=O)O)c1 [mesalazine] (10 µM) | 0.0799 | 93.5% (inactive)
Cc1cn2c(N)c(Cl)cc(C(=O)NCC3CCN(CC(C)C)CC3)c2n1 (10 µM) | 0.221 | 103% (inactive)
CO/N=C(\C(=O)N[C@@H]1C(=O)N2C(C(=O)[O-])=C(C[n+]3ccn4ncccc43)CS[C@H]12)c1nsc(N)n1 [cefozopran] (10 µM) | 0.0209 | 112% (inactive)
O=C(O)COc1cccc(CN(Cc2ccc(-n3cccn3)cc2)S(=O)(=O)c2cccnc2)c1 [taprenepag] (10 µM) | -0.0257 | 100% (inactive)
Nc1nc(-c2nn(Cc3ccccc3F)c3ncccc23)ncc1C1CC1 (0.833333 µM) | -0.057 | 102% (inactive)
CCC(=O)Nc1cccc(Oc2nc(Nc3ccc(N4CCN(C)CC4)cc3OC)ncc2Cl)c1 (10 µM) | 0.0191 | 114% (inactive)
COC1=CC(=O)C[C@@H](C)[C@]12Oc1c(Cl)c(OC)cc(OC)c1C2=O [griseofulvin] (10 µM) | 0.0707 | 104% (inactive)
CC(C)NCC(O)c1ccc2ccccc2c1 (stereo not drawn) [pronethalol] (10 µM) | -0.0652 | 104% (inactive)
C[C@H](NCc1ccc(OCc2cccc(F)c2)cc1)C(N)=O [safinamide] (10 µM) | -0.052 | 115% (inactive)
CC(C)(C)NCC(O)COc1cc(Cl)ccc1Cl (stereo not drawn) [cloranolol] (10 µM) | -0.0735 | 100% (inactive)
C[C@]12CC[C@H](O)C[C@H]1CC[C@@H]1[C@@H]2CC[C@]2(C)[C@@H](c3ccc(=O)oc3)C[C@H]3O[C@]132 [resibufogenin] (10 µM) | -0.241 | 110% (inactive)
CN[C@@H](C)C(=O)N[C@H](C(=O)N1CCC[C@H]1C(=O)Nc1snnc1-c1ccccc1)C1CCCCC1 (10 µM) | -0.0857 | 110% (inactive)
c1cc2c(cc1[C@H]1OC[C@H]3[C@@H]1CO[C@@H]3c1ccc3c(c1)OCO3)OCO2 [sesamin] (10 µM) | -0.0737 | 120% (inactive)
CC[C@H](C)C[C@H](C)CCCCCCCCC(=O)N[C@H]1C[C@@H](O)[C@@H](NCCN)NC(=O)[C@@H]2[C@@H](O)CCN2C(=O)[C@H]([C@H](O)CCN)NC(=O)[C@H]([C@H](O)[C@@H](O)c2ccc(O)cc2)NC(=O)[C@@H]2C[C@@H](O)CN2C(=O)[C@H]([C@@H](C)O)NC1=O [caspofungin] (10 µM) | -0.0128 | 108% (inactive)
Nc1nccc2c1ncn2[C@@H]1O[C@H](CO)[C@@H](O)[C@@H]1O [3-deazaadenosine] (10 µM) | 0.123 | 106% (inactive)
CN(C)CCn1nnnc1SCC1=C(C(=O)O)N2C(=O)[C@@H](NC(=O)Cc3csc(N)n3)[C@H]2SC1 [cefotiam] (10 µM) | 0.212 | 100% (inactive)
C#CCN[C@@H]1CCc2ccccc21 [rasagiline] (10 µM) | 0.0975 | 115% (inactive)
C[C@@H](Oc1ccc(Cl)cc1)c1ccnc2ncnn12 (10 µM) | -0.0401 | 112% (inactive)
